{"source": "paper PMC12820563", "about": "“FoxP3 forms a head-to-head dimer in vivo and stabilizes its multimerization on adjacent microsatellites”", "note": "In all, about 16,000 sequences were measured (“rpm ratio (pull-down/input)”: median about 0.94, highest 2% from about 1.7 on). The sample holds the highest values, similar sequences and a random draw of the others, so the mix is not that of the screen."}
{"biological_target": "T1, MBP-FoxP1dN (Mus musculus, UniProt P58462 326-579)", "T1 sequence": "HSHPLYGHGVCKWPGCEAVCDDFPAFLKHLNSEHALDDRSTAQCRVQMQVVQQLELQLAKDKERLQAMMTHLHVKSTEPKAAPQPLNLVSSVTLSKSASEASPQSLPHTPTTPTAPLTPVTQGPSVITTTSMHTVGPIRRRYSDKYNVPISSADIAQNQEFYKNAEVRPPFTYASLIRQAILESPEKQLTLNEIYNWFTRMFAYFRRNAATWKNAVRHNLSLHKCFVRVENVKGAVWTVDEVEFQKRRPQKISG", "test": "PD-seq (MBP pull-down with sequencing); 20 mM Tris-HCl pH 7.5, 100 mM NaCl, 1.5 mM MgCl2, 0.4 uM protein, 0.1 uM dsDNA library, 30 min, room temperature, amylose pull-down; high values mean tight binding", "settings": "protein: recombinant; tags: His6-MBP; chain copies: 2; dsDNA, one strand shown", "method_in_brief": "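A fragment of mouse FoxP3 or FoxP1 without its N-terminus, carrying a His6-MBP tag and produced in E. coli, was combined at 0.4 µM with a 0.1 µM degenerate double-stranded DNA library filled in with Klenow. The mixture sat for 30 min at room temperature in Tris pH 7.5 buffer containing NaCl and MgCl2. Protein–DNA complexes were captured on amylose resin, washed three times, and the DNA was freed with proteinase K, barcoded by PCR and sequenced on Illumina. Binding is expressed as reads-per-million enrichment of pull-down over input, with replicates pooled.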"}
{"sequence": "GATGATTGTTCTCCCAGCTGATGAATTAAAAACATCGAGTAAACAAATTTTCCTAATCTTTCTGTTCAAGCGCCATCTAC", "binding signal": "2.08 RPM ratio (pull-down/input)"}
{"sequence": "GATGATTGTTCTCCCAGCTGATGAATTCATCTTATCGAGTAAACAAATTTTCCTAATCTTTCTGTTCAAGCGCCATCTAC", "binding signal": "0.961 RPM ratio (pull-down/input)"}
{"sequence": "GATGATTGTTCTCCCAGCTGATGAATTATTTACATCGAGTAAACAAATTTTCCTAATCTTTCTGTTCAAGCGCCATCTAC", "binding signal": "2.34 RPM ratio (pull-down/input)"}
{"sequence": "GATGATTGTTCTCCCAGCTGATGAATTCCCACGATCGAGTAAACAAATTTTCCTAATCTTTCTGTTCAAGCGCCATCTAC", "binding signal": "0.81 RPM ratio (pull-down/input)"}
{"sequence": "GATGATTGTTCTCCCAGCTGATGAATTTACCGAATCGAGTAAACAAATTTTCCTAATCTTTCTGTTCAAGCGCCATCTAC", "binding signal": "1.37 RPM ratio (pull-down/input)"}
{"sequence": "GATGATTGTTCTCCCAGCTGATGAATTCCTATCTTCGAGTAAACAAATTTTCCTAATCTTTCTGTTCAAGCGCCATCTAC", "binding signal": "0.802 RPM ratio (pull-down/input)"}
{"sequence": "GATGATTGTTCTCCCAGCTGATGAATTTAGGCTATCGAGTAAACAAATTTTCCTAATCTTTCTGTTCAAGCGCCATCTAC", "binding signal": "0.955 RPM ratio (pull-down/input)"}
{"sequence": "GATGATTGTTCTCCCAGCTGATGAATTGTTGACGTCGAGTAAACAAATTTTCCTAATCTTTCTGTTCAAGCGCCATCTAC", "binding signal": "2.22 RPM ratio (pull-down/input)"}
{"sequence": "GATGATTGTTCTCCCAGCTGATGAATTCCTCCTGTCGAGTAAACAAATTTTCCTAATCTTTCTGTTCAAGCGCCATCTAC", "binding signal": "0.729 RPM ratio (pull-down/input)"}
{"sequence": "GATGATTGTTCTCCCAGCTGATGAATTTATGCAGTCGAGTAAACAAATTTTCCTAATCTTTCTGTTCAAGCGCCATCTAC", "binding signal": "1.11 RPM ratio (pull-down/input)"}
{"sequence": "GATGATTGTTCTCCCAGCTGATGAATTATATCTATCGAGTAAACAAATTTTCCTAATCTTTCTGTTCAAGCGCCATCTAC", "binding signal": "0.985 RPM ratio (pull-down/input)"}
{"sequence": "GATGATTGTTCTCCCAGCTGATGAATTAGGTATATCGAGTAAACAAATTTTCCTAATCTTTCTGTTCAAGCGCCATCTAC", "binding signal": "0.972 RPM ratio (pull-down/input)"}
{"sequence": "GATGATTGTTCTCCCAGCTGATGAATTATCTACATCGAGTAAACAAATTTTCCTAATCTTTCTGTTCAAGCGCCATCTAC", "binding signal": "1.12 RPM ratio (pull-down/input)"}
{"sequence": "GATGATTGTTCTCCCAGCTGATGAATTCCTATTGTCGAGTAAACAAATTTTCCTAATCTTTCTGTTCAAGCGCCATCTAC", "binding signal": "2.02 RPM ratio (pull-down/input)"}
{"sequence": "GATGATTGTTCTCCCAGCTGATGAATTCACAACATCGAGTAAACAAATTTTCCTAATCTTTCTGTTCAAGCGCCATCTAC", "binding signal": "2.11 RPM ratio (pull-down/input)"}
{"sequence": "GATGATTGTTCTCCCAGCTGATGAATTATTTCTATCGAGTAAACAAATTTTCCTAATCTTTCTGTTCAAGCGCCATCTAC", "binding signal": "1.13 RPM ratio (pull-down/input)"}
{"sequence": "GATGATTGTTCTCCCAGCTGATGAATTATTGTATTCGAGTAAACAAATTTTCCTAATCTTTCTGTTCAAGCGCCATCTAC", "binding signal": "1.99 RPM ratio (pull-down/input)"}
{"sequence": "GATGATTGTTCTCCCAGCTGATGAATTCTTTTTATCGAGTAAACAAATTTTCCTAATCTTTCTGTTCAAGCGCCATCTAC", "binding signal": "1 RPM ratio (pull-down/input)"}
{"sequence": "GATGATTGTTCTCCCAGCTGATGAATTGCTATGCTCGAGTAAACAAATTTTCCTAATCTTTCTGTTCAAGCGCCATCTAC", "binding signal": "1.01 RPM ratio (pull-down/input)"}
{"sequence": "GATGATTGTTCTCCCAGCTGATGAATTATATTTTTCGAGTAAACAAATTTTCCTAATCTTTCTGTTCAAGCGCCATCTAC", "binding signal": "1.61 RPM ratio (pull-down/input)"}
{"sequence": "GATGATTGTTCTCCCAGCTGATGAATTGTTTTCGTCGAGTAAACAAATTTTCCTAATCTTTCTGTTCAAGCGCCATCTAC", "binding signal": "2.02 RPM ratio (pull-down/input)"}
{"sequence": "GATGATTGTTCTCCCAGCTGATGAATTCTAGTGGTCGAGTAAACAAATTTTCCTAATCTTTCTGTTCAAGCGCCATCTAC", "binding signal": "0.86 RPM ratio (pull-down/input)"}
{"sequence": "GATGATTGTTCTCCCAGCTGATGAATTTTTATTATCGAGTAAACAAATTTTCCTAATCTTTCTGTTCAAGCGCCATCTAC", "binding signal": "2.02 RPM ratio (pull-down/input)"}
{"sequence": "GATGATTGTTCTCCCAGCTGATGAATTTTTACTATCGAGTAAACAAATTTTCCTAATCTTTCTGTTCAAGCGCCATCTAC", "binding signal": "1.1 RPM ratio (pull-down/input)"}
{"sequence": "GATGATTGTTCTCCCAGCTGATGAATTATTTTTGTCGAGTAAACAAATTTTCCTAATCTTTCTGTTCAAGCGCCATCTAC", "binding signal": "1.37 RPM ratio (pull-down/input)"}
{"sequence": "GATGATTGTTCTCCCAGCTGATGAATTTATGGGATCGAGTAAACAAATTTTCCTAATCTTTCTGTTCAAGCGCCATCTAC", "binding signal": "0.919 RPM ratio (pull-down/input)"}
{"sequence": "GATGATTGTTCTCCCAGCTGATGAATTGTATCTGTCGAGTAAACAAATTTTCCTAATCTTTCTGTTCAAGCGCCATCTAC", "binding signal": "1.08 RPM ratio (pull-down/input)"}
{"sequence": "GATGATTGTTCTCCCAGCTGATGAATTTAGTTTATCGAGTAAACAAATTTTCCTAATCTTTCTGTTCAAGCGCCATCTAC", "binding signal": "1.89 RPM ratio (pull-down/input)"}
{"sequence": "GATGATTGTTCTCCCAGCTGATGAATTATCCGATTCGAGTAAACAAATTTTCCTAATCTTTCTGTTCAAGCGCCATCTAC", "binding signal": "0.95 RPM ratio (pull-down/input)"}
{"sequence": "GATGATTGTTCTCCCAGCTGATGAATTGTTGTAATCGAGTAAACAAATTTTCCTAATCTTTCTGTTCAAGCGCCATCTAC", "binding signal": "1.96 RPM ratio (pull-down/input)"}
{"sequence": "GATGATTGTTCTCCCAGCTGATGAATTTCTTTTGTCGAGTAAACAAATTTTCCTAATCTTTCTGTTCAAGCGCCATCTAC", "binding signal": "0.952 RPM ratio (pull-down/input)"}
{"sequence": "GATGATTGTTCTCCCAGCTGATGAATTGTTGTGGTCGAGTAAACAAATTTTCCTAATCTTTCTGTTCAAGCGCCATCTAC", "binding signal": "2.1 RPM ratio (pull-down/input)"}
